Each structure is given as a SMILES string. Several values for one entry are separate records, joined by “and”; a condition that tells them apart may be missing. Equal values may be shown once. Records with an inconclusive call do not appear. Activity calls are given as the source filed them. Unless noted, the call rests on the fitted dose curve.

Consider nine compounds from PubChem BioAssay (Tox21).

The nature of test [1]: Nuclear factor erythroid 2-related factor 2/antioxidant responsive element (Nrf2/ARE) small molecule agonists: qHTS cell viability counter screen in human keratinocytes (AID 1919968; active means well fitted curve in the direction sought with a large enough effect in the repeat runs; an effect the other way counts as inactive or inconclusive; further: nearly all actives have a fitted effect of over 55% in size; further: potency means the concentration at half of the fitted maximal effect). The method, boiled down: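 In human HaCaT keratinocytes stably expressing an ARE-driven luciferase, compound exposure lasted 23 h at 37 C under 5% CO2. Viable cells are quantified with a protease-based fluorogenic reagent (CellTiter-Fluor) read 1 h after addition.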
For orientation: qHTS replaces the single test concentration by a dilution series.

A short description of test [2]: Nuclear factor erythroid 2-related factor 2/antioxidant responsive element (Nrf2/ARE) small molecule agonists: luciferase reporter gene qHTS assay in human keratinocytes (AID 1919969). Further: nearly all actives have a fitted effect of over 35% in size.
Test [3] deals with Gonadotropin-releasing hormone receptor (Homo sapiens) (UniProt P30968). Put plainly: Human gonadotropin-releasing hormone receptor (GnRHR) small molecule agonists, calcium flux assay in GnRHR-HEK293 cells (AID 1920063). Further: nearly all actives have a fitted effect of over 35% in size. Further: potency means the concentration at half of the fitted maximal effect. The method, boiled down:
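Intracellular calcium rise is the read-out: engineered human GnRHR HEK293 cells, dye-loaded, are exposed to DMSO-dissolved compounds and fluorescence at Ex/Em 480/540 is tracked for 3 min.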
A general note: Calcium assays in cells follow changes in intracellular calcium, usually with a dye or a luminescent sensor.

The target in test [4] is KiSS-1 receptor (Homo sapiens) (UniProt Q969F8). Briefly: Human kisspeptin (KISS1R) small molecule agonists, calcium flux assay in KISS1R-HEK293 cells (AID 1920064; active means well fitted curve in the direction sought with a large enough effect in the repeat runs; an effect the other way counts as inactive or inconclusive; further: potency means the concentration at half of the fitted maximal effect). An outline of the steps: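 Concentration-response testing used 15 concentrations in triplicate on human KISS1R-expressing HEK293 cells. Calcium-dependent fluorescence (Ex/Em 480/540) was followed kinetically for 3 min after compound transfer.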

Test [5] in a line: G protein-coupled receptor (GPCR) small molecule agonists, calcium flux assay: HEK293 wild type cell line counter screen (AID 1920065). Further: potency means the concentration at half of the fitted maximal effect. The method, boiled down:
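Fluorescence intensity signals activation. After overnight (18 h) culture and a 1 h calcium dye load at 37 C, compounds are added by pin tool and the plate read at 480/540 nm for 3 min in 1 s steps.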

Test [6] can be described thus: p53 small molecule agonists, cell-based qHTS assay with human liver microsomes: qHTS cell viability counter screen (AID 1963579). Further: nearly all actives have a fitted effect of over 45% in size. The method, boiled down:
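p53RE-bla cells (4,000/well) were pre-incubated 5 h at 37 C, then given compounds in DMSO plus human liver microsomes (0.5 mg/mL final) and NADPH (0.5 mg/mL final) for 16 h at 37 C. Viability was read by CellTiter-Glo luminescence.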

Test [7] can be described thus: p53 small molecule agonists, cell-based qHTS assay with rat liver microsomes: qHTS cell viability counter screen (AID 1963580). Further: nearly all actives have a fitted effect of over 45% in size. An outline of the steps: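 Cytotoxicity counter screen: intracellular ATP read by CellTiter-Glo luminescence in the p53 reporter wells. HCT-116 p53RE-bla cells were treated for 16 h at 37 C alongside rat liver microsomes and NADPH, each 0.5 mg/mL final.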

Test [8] is described as follows: p53 small molecule agonists, cell-based qHTS assay: qHTS cell viability counter screen (AID 1963581). Further: nearly all actives have a fitted effect of over 45% in size. The method, boiled down:
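Luminescence from CellTiter-Glo, reflecting ATP content, serves as the cytotoxicity measure; it is taken after the 2 h reporter substrate step in HCT-116 p53RE-bla cells dosed for 16 h at 37 C.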

The target of test [9] is Beta-2 adrenergic receptor (Homo sapiens) (UniProt P07550). Put plainly: Adrenergic beta2 receptor (ADRB2) small molecule antagonists, cell-based qHTS assay (AID 1963592). Further: nearly all actives have a fitted effect of over 50% in size. Further: potency means the concentration at half of the fitted maximal effect. An outline of the steps: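 Assay format: CHO-ADRB2 cells, 18-20hr seeding at 37C/5% CO2, then compound plus 1nM isoproterenol agonist mix for 0.5hr RT. Homogeneous time-resolved fluorescence cAMP detection after 1hr, expressed as 665/615 nm ratio.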

Test [10] shares this target. Briefly: Adrenergic beta2 receptor (ADRB2) small molecule agonists, cell-based qHTS assay (AID 1963593).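 Further: CHO cells stably overexpressing human ADRB2.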 An outline of the steps:
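CHO cells stably over-expressing ADRB2 were plated overnight at 37C, then dosed with compounds plus a stimulation mix containing 100uM IBMX and 25uM Ro-20-1724 for 0.5hr at room temperature. cAMP was measured by HTRF competition, 1hr.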

Test [11] addresses D(2) dopamine receptor (Homo sapiens) (UniProt P14416). Put plainly: Dopamine D2 receptor (DRD2) small molecule agonists, cell-based qHTS assay (AID 1963594). Further: nearly all actives have a fitted effect of over 35% in size. Further: potency means the concentration at half of the fitted maximal effect. The method, boiled down: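 cAMP accumulation in DRD2-HEK293 cells measured by HTRF after 1 h detection; compounds added 10 min before NKH477 (200nM […]) forskolin-analogue stimulation, 30 min at room temperature, with Ro20-1724 present at 0.1 mM final.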

Test [12] shares this target. Briefly: Dopamine D2 receptor (DRD2) small molecule antagonists, cell-based qHTS assay (AID 1963595; active means well fitted inhibition curve with a large enough effect in the signal ratio in the repeat runs, with a control signal flat; the % refers to the signal ratio). The method, boiled down:
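Cells were plated and grown for 24 h at 37 °C. Ro20-1724 (0.1 mM final) went in first, then compound for 10 min. NKH477 (200 nM) with quinpirole (12 nM) followed for 30 min at RT, then HTRF detection reagents for 1 h.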

Test [13] is described as follows: cAMP Responsive Elements (CRE) small molecule agonists, cell-based qHTS assay (AID 1963590). An outline of the steps:
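Compound exposure lasted 3 h at 37 C/5% CO2 in CRE-bla HEK 293T cells grown in assay medium with 10% dialyzed FBS and 25 mM HEPES. Reporter signal came from LiveBLAzer B/G FRET substrate, 2 h, room temperature.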

Test [14] concerns the target 5-hydroxytryptamine receptor 2A (Homo sapiens) (UniProt P28223). Put plainly: 5-hydroxytryptamine receptor 2A (HTR2A) small molecule agonists, cell-based qHTS assay (AID 1963587). Further: nearly all actives have a fitted effect of over 30% in size. The method, boiled down:
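Kinetic calcium-flux fluorescence (2 min, 1 sec intervals) after compound addition in agonist mode. HTR2A-CHO cells were cultured 18 h, then dye-loaded 1 h at 37 C.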

Test [15] addresses Muscarinic acetylcholine receptor M1 (Homo sapiens) (UniProt P11229). Briefly: Cholinergic receptor muscarinic 1 (CHRM1) small molecule antagonists, cell-based qHTS assay (AID 1963588). Further: nearly all actives have a fitted effect of over 40% in size. The method, boiled down:
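Compounds were tested at 15 concentrations in three independent runs. Dye-loaded CHRM1-CHO cells were exposed 5 min at room temperature before stimulation by acetylcholine added at 50nM. Intracellular calcium was read kinetically on FDSS for 3 min.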

The target is the same in test [16]. Briefly: Cholinergic receptor muscarinic 1 (CHRM1) small molecule agonists, cell-based qHTS assay (AID 1963589). Further: nearly all actives have a fitted effect of over 35% in size. An outline of the steps: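 Fluorescent calcium dye reports M1 activation in stably transfected CHO cells. Compounds, 15 concentrations, added after 1 h dye loading at 37 C; kinetic reading at 1 sec intervals.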
Test [17] in a line: cAMP Responsive Elements (CRE) small molecule antagonists, cell-based qHTS assay (AID 1963591; active means well fitted inhibition curve with a large enough effect in the signal ratio in the repeat runs, not every such curve was filed as active; the % refers to the signal ratio). The method, boiled down: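 Stimulation used NKH477 at a final 0.25 uM for 3 h in compound-treated CRE-bla HEK293T cells, seeded 18 h beforehand. Reporter activity was measured with LiveBLAzer B/G FRET substrate after 2 h at room temperature.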
In test [18] the target is 5-hydroxytryptamine receptor 2A (Homo sapiens) (UniProt P28223). Put plainly: 5-hydroxytryptamine receptor 2A (HTR2A) small molecule antagonists, cell-based qHTS assay (AID 1963586). Further: nearly all actives have a fitted effect of over 45% in size. An outline of the steps:
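CHO cells stably expressing human HTR2A were plated for 18 h at 37 C, then loaded with calcium dye for 1 h. Compounds were preincubated 5 min at room temperature before DOI (4 nM solution) was added. Kinetic fluorescence was read for 3 min.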

5-hydroxytryptamine receptor 2A (Homo sapiens), sequence (P28223 whole entry, looked up): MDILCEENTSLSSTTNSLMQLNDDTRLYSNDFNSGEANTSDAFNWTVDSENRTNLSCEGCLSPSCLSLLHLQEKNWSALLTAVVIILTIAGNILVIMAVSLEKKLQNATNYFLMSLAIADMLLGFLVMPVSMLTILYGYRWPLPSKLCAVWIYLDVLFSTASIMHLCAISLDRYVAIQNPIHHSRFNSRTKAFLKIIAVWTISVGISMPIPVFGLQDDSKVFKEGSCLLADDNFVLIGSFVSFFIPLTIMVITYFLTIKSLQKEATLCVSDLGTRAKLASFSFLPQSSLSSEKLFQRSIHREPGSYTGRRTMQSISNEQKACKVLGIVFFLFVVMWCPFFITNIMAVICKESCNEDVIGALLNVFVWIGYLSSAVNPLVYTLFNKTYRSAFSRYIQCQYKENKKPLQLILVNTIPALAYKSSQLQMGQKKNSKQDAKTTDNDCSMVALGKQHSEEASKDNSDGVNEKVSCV
Beta-2 adrenergic receptor (Homo sapiens), sequence (P07550 whole entry, looked up): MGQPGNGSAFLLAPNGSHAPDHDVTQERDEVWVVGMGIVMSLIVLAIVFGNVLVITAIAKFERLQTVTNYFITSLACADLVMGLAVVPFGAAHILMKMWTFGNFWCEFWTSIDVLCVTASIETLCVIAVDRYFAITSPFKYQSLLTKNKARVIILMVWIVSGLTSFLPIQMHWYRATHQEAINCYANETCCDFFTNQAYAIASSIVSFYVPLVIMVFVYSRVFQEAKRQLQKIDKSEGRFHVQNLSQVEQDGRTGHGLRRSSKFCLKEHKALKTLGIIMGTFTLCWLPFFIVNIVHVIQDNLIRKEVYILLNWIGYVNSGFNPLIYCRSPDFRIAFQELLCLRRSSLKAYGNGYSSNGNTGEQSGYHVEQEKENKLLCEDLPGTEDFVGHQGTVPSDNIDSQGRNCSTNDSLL
D(2) dopamine receptor (Homo sapiens), sequence (P14416 whole entry, looked up): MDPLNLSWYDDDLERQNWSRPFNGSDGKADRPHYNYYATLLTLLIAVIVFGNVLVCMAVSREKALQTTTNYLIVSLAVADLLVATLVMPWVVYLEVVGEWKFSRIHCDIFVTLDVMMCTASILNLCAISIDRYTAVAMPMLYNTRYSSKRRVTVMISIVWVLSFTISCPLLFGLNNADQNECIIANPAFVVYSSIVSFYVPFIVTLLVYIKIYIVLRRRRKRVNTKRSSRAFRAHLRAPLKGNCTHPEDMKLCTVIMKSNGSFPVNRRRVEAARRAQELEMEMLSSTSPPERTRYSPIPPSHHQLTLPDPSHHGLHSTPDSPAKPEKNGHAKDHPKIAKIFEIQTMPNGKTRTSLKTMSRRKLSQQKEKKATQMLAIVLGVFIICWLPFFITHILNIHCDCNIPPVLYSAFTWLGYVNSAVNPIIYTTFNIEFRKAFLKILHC
Muscarinic acetylcholine receptor M1 (Homo sapiens), sequence (P11229 whole entry, looked up): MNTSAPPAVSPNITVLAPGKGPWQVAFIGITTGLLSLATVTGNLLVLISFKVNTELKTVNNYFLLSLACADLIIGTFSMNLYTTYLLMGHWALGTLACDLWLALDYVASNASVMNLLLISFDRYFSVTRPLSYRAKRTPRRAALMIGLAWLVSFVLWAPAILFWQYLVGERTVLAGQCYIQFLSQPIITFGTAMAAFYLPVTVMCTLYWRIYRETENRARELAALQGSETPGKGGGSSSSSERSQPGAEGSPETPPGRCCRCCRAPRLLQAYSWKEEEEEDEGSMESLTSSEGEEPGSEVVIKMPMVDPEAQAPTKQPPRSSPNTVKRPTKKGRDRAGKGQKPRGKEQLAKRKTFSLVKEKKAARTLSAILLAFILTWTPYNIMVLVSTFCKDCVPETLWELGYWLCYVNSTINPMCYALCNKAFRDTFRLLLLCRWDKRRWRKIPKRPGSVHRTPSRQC
KiSS-1 receptor (Homo sapiens), sequence (Q969F8 whole entry, looked up): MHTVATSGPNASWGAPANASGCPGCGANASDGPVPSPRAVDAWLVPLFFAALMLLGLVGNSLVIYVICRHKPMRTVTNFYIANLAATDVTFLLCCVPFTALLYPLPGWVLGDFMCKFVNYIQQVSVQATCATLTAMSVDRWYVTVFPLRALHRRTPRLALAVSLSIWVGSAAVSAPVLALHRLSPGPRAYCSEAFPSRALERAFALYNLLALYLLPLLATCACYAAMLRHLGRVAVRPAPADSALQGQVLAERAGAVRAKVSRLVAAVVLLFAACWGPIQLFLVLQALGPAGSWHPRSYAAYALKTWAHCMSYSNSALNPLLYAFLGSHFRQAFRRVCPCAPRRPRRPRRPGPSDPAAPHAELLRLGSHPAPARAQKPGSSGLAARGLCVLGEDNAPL
Gonadotropin-releasing hormone receptor (Homo sapiens), sequence (P30968 whole entry, looked up): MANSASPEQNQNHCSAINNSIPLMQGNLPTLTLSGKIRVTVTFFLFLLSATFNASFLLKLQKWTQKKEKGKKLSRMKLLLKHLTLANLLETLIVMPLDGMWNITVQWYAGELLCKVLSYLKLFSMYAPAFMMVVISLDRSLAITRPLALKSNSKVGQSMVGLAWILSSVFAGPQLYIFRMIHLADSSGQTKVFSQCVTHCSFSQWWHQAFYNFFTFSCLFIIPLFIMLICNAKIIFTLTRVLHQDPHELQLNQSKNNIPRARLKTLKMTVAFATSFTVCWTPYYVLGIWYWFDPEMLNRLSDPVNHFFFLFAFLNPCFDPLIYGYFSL

With `O=C1OC2(c3ccc(O)cc3Oc3cc(O)ccc32)c2ccccc21`, the Potency is 9.44 µM (active) in test [1]; 389 nM (active) and 1.9 µM (active) in [3]; 550 nM (active) and 2.39 µM (active) in test [4]; 1.74 µM (active) and 3.38 µM (active) in [5]. The Potency entry in test [2], in [6], in test [7], in test [8], in test [9] and in test [10] was “inactive” throughout. Besides, the Potency result in test [11] and in [12] was “inactive” in each case.

`CCOC(=O)N1CCC(=C2c3ccc(Cl)cc3CCc3cccnc32)CC1`: the Potency is 68.6 µM (active) and 26.6 µM (active) in test [1]; 54.5 µM (active) in [9]. The Potency entry in test [2], in [3], in [4], in test [5], in test [8] and in test [13] was “inactive” throughout. Further, the Potency entry in [11] and in test [12] was “inactive” each time.

With `CC(C)(N=C=O)c1cccc(C(C)(C)N=C=O)c1`, the Potency entry in [1], in [2], in test [3], in [4], in [5] and in test [6] was “inactive” throughout. In addition, the Potency entry in [8], in test [14], in test [15], in test [16], in test [13] and in [9] was “inactive” each time. Also, the Potency entry in test [11] and in test [12] was “inactive” in each case.

As to `O=C1CC2(CCCC2)CC(=O)N1CCCCN1CCN(c2ncccn2)CC1`, the Potency result in test [1], in [2], in test [3], in [4], in test [5] and in test [6] was “inactive” in each case. Also, the Potency result in test [7], in test [8], in test [13], in [17], in test [9] and in [10] was “inactive” each time. Besides, the Potency entry in [11] is “inactive”.

Consider `NC[C@H](O)c1ccc(O)c(O)c1`, for which the Potency entry in test [1], in test [2], in test [4], in test [5], in [6] and in [7] was “inactive” in each case. Also, the Potency entry in [14], in [15], in test [16] and in test [17] was “inactive” in each case. Besides, the results for the Potency in [3] and in test [11] were 19 µM (active) and 16.6 µM (active), respectively.

For `COS(C)(=O)=O`, the Potency result in test [1], in test [2], in test [3], in [4], in test [5] and in test [6] was “inactive” each time. Also, the Potency entry in [7], in test [8], in test [13], in test [17], in test [9] and in [10] was “inactive” throughout. The Potency entry in test [11] and in test [12] was “inactive” each time.

Take `OC[C@H]1O[C@@H]2O[C@H]3[C@H](O)[C@@H](O)[C@@H](O[C@H]4[C@H](O)[C@@H](O)[C@@H](O[C@H]5[C@H](O)[C@@H](O)[C@@H](O[C@H]6[C@H](O)[C@@H](O)[C@@H](O[C@H]7[C@H](O)[C@@H](O)[C@@H](O[C@H]1[C@H](O)[C@H]2O)O[C@@H]7CO)O[C@@H]6CO)O[C@@H]5CO)O[C@@H]4CO)O[C@@H]3CO`: the Potency result in test [1], in test [2], in test [3], in test [4], in test [5] and in test [6] was “inactive” in each case. Also, the Potency entry in [7], in test [8], in [13], in test [9], in [10] and in [11] was “inactive” throughout. The Potency result in test [12] is “inactive”.

In the case of `OC[C@H]1O[C@@](CO)(O[C@H]2O[C@H](CO)[C@@H](O)[C@H](O)[C@H]2O)[C@@H](O)[C@@H]1O`, the Potency entry in test [1], in test [2], in test [3], in [4], in [5] and in [6] was “inactive” each time. Moreover, the Potency entry in test [8], in [18], in test [14], in test [15], in test [16] and in [13] was “inactive” each time. Further, the Potency entry in test [17], in [9], in [11] and in [12] was “inactive” in each case.

Turning to `CC(c1cc2ccccc2s1)N(O)C(N)=O` (stereo not drawn), the Potency result in test [1], in test [2], in test [3], in test [4], in test [5] and in [6] was “inactive” throughout. The Potency entry in test [7], in test [8], in [13], in test [17], in [9] and in test [10] was “inactive” each time. The Potency entry in [11] and in test [12] was “inactive” in each case.
